Measurements from PubChem BioAssay (NCI).
Compounds without any hit were thinned out: in the full panel of roughly 83,000, 20% have a hit.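 Testing used 96-well plates and a 48-hour single-concentration exposure. Example: -40 means 40% of the starting cells died.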 Values without a mark were called inactive. Active and inactive are the calls of the source. The calls were made as follows: active = growth percent below 10; inactive = the rest.

These compounds were tested on HL-60(TB) leukemia (assay: NCI-60 one-dose screen, 48 h (100 = growth as untreated, 0 = no growth, -100 = all killed)). Settings: 10 µM unless noted.

| SMILES | growth |
| --- | --- |
| Cc1cccc2c3c(sc12)C(c1ccc(Cl)cc1)C(C#N)=C(N)O3 (stereo not given) | -21% (active) |
| COC(=O)c1cc(Br)ccc1O | 97.8% |
| FC(F)(F)c1ccc(-c2cnc(Cl)nc2NC2CCCCCC2)cc1 | -6.33% (active) |
| O=[N+]([O-])c1cc(NS(=O)(=O)c2ccccc2)ccc1NS(=O)(=O)c1ccccc1 | 113% |
| CCC(CC)NCCCCCNc1cc(OC)cc2cccnc12 | 110% |
| COc1ccc2[nH]c(-c3ccccc3)c(/C=C(\C#N)S(=O)(=O)c3ccccc3)c2c1 | 1.53% (active) |
| Nc1nonc1-n1nncc1-c1cccnc1 | 134% |
| C=C1C(=O)O[C@H]2[C@H]1CC/C(COC(=O)CCCc1c[nH]c3ccccc13)=C\CC[C@@]1(C)O[C@@H]21 | 2.97% (active) |
| CCOC(=O)C1(C)CCCC1N (stereo not given) | 98.5% |
| Nc1nc(N)c2c(n1)NC(c1cccc(Nc3ccnc4cc(C(F)(F)F)ccc34)c1)CC(c1ccccc1)=N2 (stereo not given) | 34.8% |
| NS(=O)(=O)c1cn(-c2ncnc3nc[nH]c23)ccc1=O | 79.5% |
| COC(=O)[C@]12CC[C@@H](C(C)=O)[C@@H]1[C@H]1CC[C@@H]3[C@@]4(C)C/C(=C/c5cccnc5)C(=O)C(C)(C)[C@@H]4CC[C@@]3(C)[C@]1(C)CC2 | -2.67% (active) |
| CC(=O)O[C@H]1CC[C@@]2(C)C(=CC[C@@H]3[C@@H]2CC[C@]2(C)C(c4cccnc4)=CC[C@@H]32)C1 | 4.36% (active) |
| Clc1ccc(Cl)c(N=Cc2ccc3c(c2)OCO3)c1 | 102% |
| CC1CC2C3CCC4=CC(=O)CCC4(C)C3CCC2(C)C1(O)C(=O)CO (stereo not given) | 75.4% |
| CNC(=O)c1cc(Oc2ccc3c(c2)sc2nc(-c4ccc(Cl)c(C(F)(F)F)c4)cn23)ccn1 | 35.8% |
| CCCC[N+]1(C)CCN=C1Cc1ccccc1 (stereo not given) | 88.9% |
| COc1ccc(C2CC(=O)Nc3c2c(C)nn3-c2nc3ccccc3[nH]2)cc1 (stereo not given) | -17% (active) |
| COc1ccc(-c2csc(C3=C(O)CN(CCCN4CCCC4=O)C3=N)n2)cc1OC | 114% |
| CC(=O)c1ccc(Nc2nc(NCCO)nc(Nc3ccc(Cl)cc3)n2)cc1 | 103% |

| SMILES | growth |
| --- | --- |
| CCOC(=O)c1[nH]c2cc(Cl)ccc2c1[C@@H](C(=O)NC(C)(C)C)N(CC)C(=O)CCCCC#Cc1cccc2c1CN(C1CCC(=O)NC1=O)C2=O (stereo not given in full) | -7.29% (active) |
| O=C(O)CNC(=O)CN1C(=O)c2ccccc2C1=O | 90.7% |
| N=c1sc(Cc2ccc(Cl)cc2)cn1CC(=O)c1ccc(F)cc1 | 94.8% |
| c1ccc(CSc2nnc3c4c5c(sc4nc(-c4cccnc4)n23)CCCCCC5)cc1 | 4% (active) |
| O=C1c2ccccc2NC(n2sc3ccccc3c2=O)N1c1ccccc1 (stereo not given) | 87.9% |
| CCOC(=O)c1c(C)[nH]c(C(=O)CCC(=O)OC)c1C | 94.9% |
| CC(C)(C)C1CCC(=NO)CC1 (stereo not given) | 110% |
| CCNc1ccc2ccccc2c1N=Nc1ccc(N=Nc2ccccc2)cc1 | 108% |
| O=C(CBr)c1ccc(OC(=O)c2ccccc2)cc1 | 95.5% |
| COc1ccc(/C(=C\c2cc(OC)c(OC)c(OC)c2)C(=O)N2CCN(c3ccccc3)CC2)cc1O | 106% |
| O=CN(SSN(C=O)C1CCCCC1)C1CCCCC1 | 77.2% |
| Cc1nc(-c2ccc(Cl)cc2)ccc1NC(=O)Nc1cccc(C(F)(F)F)c1 | 79.7% |
| CCN(CC)CCOc1nc2ccccc2c2c1-c1ccc(OC)cc1C2=O | 9.1% (active) |
| O=C(N/N=C/c1cccc([N+](=O)[O-])c1)c1ccc(Br)o1 | 103% |
| COc1cc2c(cc1OC)-c1ccc3cc4c(cc3c1N(CCN1CCCC1)C2)OCO4 | -39.7% (active) |
| Cc1nn(-c2ccccc2)c(/N=C/N(C)C)c1/C=C/C(=O)c1ccc(Cl)cc1 | 76.3% |
| COc1ccc(-n2c(=O)c3ccccc3n(Cc3ccc(C(=O)NO)cc3)c2=O)cc1 | -4.17% (active) |
| O=c1c2cc(F)ccc2sc2c(NCCCNCCO)nc3ccc(F)cc3c12 | 54.6% |
| CC1=NN(c2ccc(Cl)cc2)CC1(C)N=O (stereo not given) | 38.5% |
| Clc1ccc(C2=NN[C@H](c3cn(-c4ccccc4)nc3-c3ccccc3)C2)cc1 | 100% |
